High-throughput results as filed in PubChem BioAssay.
TGFb SMAD3 inh – inhibitors of TGF-b signaling | 1.2% of 410,000 active | HepG2 CAGA-GFP TGF-b/SMAD3 reporter, GFP fluorescence, 18 h; TGF-beta stimulated, 500 pg/mL final | AID 588855 | Potency, µM (top dose mostly 46.1 µM), without a hit: at the top dose activity, negative = inhibition, usual class: inhibitors; also: % is scaled to controls: 0 for no effect and ±100 for the full control effect; nearly all actives have a fitted effect of over 65% in size
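GFP signal (ex488/em500-530) from TGF-beta-stimulated HEPG2 CAGA-GFP cells, 500 pg/mL final, 18 h at 37 degrees C in DMEM plus 1% FBS, normalized to unstimulated and DMSO-stimulated controls.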
S2 tox – cell viability loss in ATXN counter-screen; S2 cells (HEK-293 line with an ATXN2-luciferase reporter) viability, CellTiter-Fluor protease fluorescence, 24 h; Potency, µM (titrated, usually from 56.7 µM), actives largely listed as cytotoxic; 0.49% of 400,000 active; also: nearly all actives have a fitted effect of over 40% in size
HepG2 tox – HepG2 cytotoxicity, counter-screen for TGF-b inhibitors. 0.76% of 410,000 active. HepG2 CAGA-GFP viability, ATP luminescence, 18 h. AID 588856. Potency, µM (series often up to 46.1 µM), inactives show at the top dose activity change, negative = cytotoxicity, usual class: cytotoxic
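HepG2 CAGA-GFP cells (1000/well, DMEM with 1% FBS) received compound, then TGF-beta at 500 pg/mL final, and were incubated 18 hours at 37 degrees C. Viability was read by CellTiter-Glo luminescence. Media-only wells were set as complete cell-killing and DMSO as no toxicity.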
ATXN2 expr inh – ATXN2 expression inhibition; HEK-293 ATXN2-luciferase reporter, luminescence, 24 h; Potency, µM (top dose mostly 57 µM), without a hit: top-dose activity change, negative = inhibition, most hits filed as inhibitors; 0.72% of 360,000 active; also: % is scaled to controls: 0 for no effect and ±100 for the full control effect; nearly all actives have a fitted effect of over 55% in size
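qHTS (up to 57 uM final) was run with 24 h compound exposure of reporter cells at 37 °C. Each well was multiplexed: SteadyGlo luminescence measured ATXN2-luciferase expression after a fluorogenic Gly-Phe-AFC viability readout (25 uM final).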
12-LOX inh – blocks human arachidonate 12S-lipoxygenase; P18054; purified 12hLO, xylenol orange hydroperoxide absorbance; Potency, µM (highest dose often 108 µM), for inactives: top-dose activity change, negative = inhibition, hits mostly inhibitors; 1.1% of 580,000 active; also: % is scaled to controls: 0 for no effect and ±100 for the full control effect
Target sequence (P18054 whole entry, looked up): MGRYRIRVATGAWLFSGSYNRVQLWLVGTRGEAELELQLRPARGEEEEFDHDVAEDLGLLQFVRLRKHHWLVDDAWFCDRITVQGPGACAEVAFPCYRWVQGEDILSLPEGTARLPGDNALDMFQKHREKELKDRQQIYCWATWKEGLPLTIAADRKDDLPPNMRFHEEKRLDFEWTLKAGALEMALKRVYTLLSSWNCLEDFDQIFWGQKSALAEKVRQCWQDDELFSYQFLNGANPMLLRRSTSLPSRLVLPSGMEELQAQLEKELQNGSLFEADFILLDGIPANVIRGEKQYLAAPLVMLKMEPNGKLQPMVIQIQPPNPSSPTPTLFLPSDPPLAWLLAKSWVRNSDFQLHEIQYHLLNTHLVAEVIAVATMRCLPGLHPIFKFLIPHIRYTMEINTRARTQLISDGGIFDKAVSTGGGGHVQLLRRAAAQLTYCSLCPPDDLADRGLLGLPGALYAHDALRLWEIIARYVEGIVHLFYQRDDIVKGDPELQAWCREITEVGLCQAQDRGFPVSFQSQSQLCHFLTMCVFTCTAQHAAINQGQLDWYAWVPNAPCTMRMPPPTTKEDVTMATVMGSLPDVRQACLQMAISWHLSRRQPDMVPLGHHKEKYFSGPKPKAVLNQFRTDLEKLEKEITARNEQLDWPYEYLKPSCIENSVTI
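Purified human 12hLO (150 nM final) in 25 mM Hepes, 0.01% Triton X-100, pH 7.0 was preincubated 15 min at room temperature with compound. Then 40 uM arachidonic acid was added, 30 min. Hydroperoxide was read by Fe-XO absorbance ratio 573/405 nm.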
An asterisk follows results filed as active; i = inactive; u = inconclusive; x = no result shown; [ ] = remark or other dose. In the library only some 2.7% were active in any assay of this set; here they are far more common. Calls follow the shape of the dose curve; as a rule, active = well fitted curve in the direction sought with a large enough effect; inconclusive = small, poorly fitted or top-dose-only effect, or another doubt; inactive = no such curve, though single readings can be large; an effect the other way counts as inactive or inconclusive. Potency is read from the fitted curve at half-maximal effect.

SMILES	TGFb SMAD3 inh	S2 tox	HepG2 tox	ATXN2 expr inh	12-LOX inh
O=c1oc2ccc(Br)cc2cc1-c1nc(-c2ccccc2)cs1	x	x	x	x	-12%
Cc1ccc(C(=O)NCC(=O)Nc2ccccc2C(F)(F)F)cc1	-13%	u	-1%	1%	1%
COc1ccc(-c2cc(N3CCC(NC(=O)c4ccc(C)c(F)c4)CC3)n[nH]2)cc1	x	x	x	x	21%
CCS(=O)(=O)c1ccc2oc(Nc3cc(C)cc(C)c3)nc2c1	-1%	u	-12%	-11%	13%
CCOc1ccc(N2C(=O)c3[nH]nc(-c4ccc(OC)cc4)c3C2c2cccs2)cc1 (stereo not given)	u	18µM*	-28%	u	u
O=C(OCC(=O)N1CCc2ccccc21)c1ccc(Cl)c([N+](=O)[O-])c1	x	x	x	x	-24%
CCOc1cc(-c2sc(Nc3cc(C)ccc3OC)n[n+]2-c2ccccc2)ccc1OC	-23%	u	-6%	-22%	u
CNC(=O)CN(c1ccc(C23CC4CC(CC(C4)C2)C3)cc1)S(C)(=O)=O	-18%	i	-9%	-7%[11.3 µM]	-4%
Cc1ccc(S(=O)(=O)CCC(=O)Nc2cc(C)on2)cc1	-8%	i	1%	x	-3%
Cc1ccc(OCC(O)Cn2nnc(-c3cccnc3)n2)c(C)c1 (stereo not given)	x	x	x	x	2%
Oc1ccc2ccccc2c1CN1CCOCC1	-2%	i	28%	17%	7.1µM*
COCCCNC(=O)Cc1c(C)c2ccc(OC)c(OC)c2oc1=O	x	x	x	x	55%
CSc1ccccc1NC(=O)/C(=C/c1ccco1)c1ccccc1	x	x	x	x	50µM*
FC(F)(F)c1ccccc1Cc1c(-c2ccco2)nc2ccc(Cl)cn12	u	u	6.3µM*	-38%	199%
Cc1ccc(S(=O)(=O)Nc2ccc(O)c(Sc3ncn[nH]3)c2)cc1	-1%	i	5%	32%	u
CC(C)(C)c1ccc(NC(=S)NCc2cccs2)cc1	u	i	-14%	28%	32µM*
Nc1cc(S(=O)(=O)Nc2ccccc2Cl)ccc1N1CCOCC1	-28%	i	-29%	x	-1%
CCNC(=O)NC(=O)CN(Cc1ccccc1)c1ccccc1	x	x	x	x	29%
c1coc(-c2cnc3ccccc3n2)c1	8%	i	0%	x	40µM*
Cc1cc(Br)ccc1NC(=O)CC1CC2CCC1C2 (stereo not given)	x	x	x	x	25%
Cc1ccc(-c2nc(-c3ccccn3)no2)cc1	-1%	i	13µM*	2µM*	-10%
COc1ccc2c(COC(=O)c3ccc(F)cc3)cc(=O)oc2c1	x	x	x	x	-1%
CC1=NNC(=O)/C1=C\c1cn(-c2ccccc2)nc1-c1ccc(F)cc1	4µM*	x	-84%	7.5µM*	x
CCOc1cccc2cc(C(=O)Oc3ccc(OC)cc3)c(=O)oc12	4%	i	4%	7%	35µM*
C/C(Cn1nnc([N+](=O)[O-])n1)=N\NC(=O)c1ccc(O)cc1	11µM*	u	-31%	x	11%
SMILES	TGFb SMAD3 inh	S2 tox	HepG2 tox	ATXN2 expr inh	12-LOX inh
CCCNC(=O)C(C)NC(=O)Cc1ccc(S(=O)(=O)N2CCCCC2)cc1 (stereo not given)	x	x	x	x	20µM*
CCOC(=O)C1=C(c2ccccc2)NC(=S)NC1c1cccc([N+](=O)[O-])c1 (stereo not given)	-5%	u	7%	3%	-15%
COc1ccc(Sc2nn3c(=O)cc(C)nc3s2)cc1	x	x	x	x	44%
CCC(=O)OC1(C)C(=O)C=C2C=C(c3ccc(C#N)cc3)OC=C2C1=O (stereo not given)	-6%	i	-5%	3%	5.6µM*
COC(=O)Cn1c(C)c(/C=C/c2cc[n+](C)cc2)c2ccccc21	82%	i	-4%	x	45µM*
CCCc1noc(-c2ccn3c(CNC(=O)C(C)Oc4ccccc4)nnc3c2)n1 (stereo not given)	x	x	x	x	5%
COc1ccccc1NNC(=O)c1cc(C(C)(C)C)nn1Cc1ccccc1	0%	i	-15%	34%	3%
Cc1ccc(S(=O)(=O)N2CCN(C(=O)CSC(=S)N3CCCC3)CC2)c(C)c1	11µM*	u	10µM*	u	1%
COc1cc(C)cc2oc(=O)c(CC(=O)Nc3cccc(C(C)=O)c3)c(C)c12	x	x	x	x	-4%
CC(Sc1nnc(-c2cccs2)n1C1CC1)C(=O)NC1(C#N)CCCCC1 (stereo not given)	x	x	x	x	6%
O=S1(=O)CCN2C(c3cccc(Br)c3)=CSC2=N1	x	x	x	x	22µM*
O=C(Nc1ccc(Nc2ccccc2)cc1)C(Cl)Cl	13µM*	u	-77%	-16%	-14%
Cc1cccc(/C=C/C(=O)c2ccc(NC3=NCCCS3)cc2)c1	u	10µM*	-95%	x	-17%
Cc1sc(NC(=O)c2ccco2)c(C(c2cccnc2)N2CCN(CCO)CC2)c1C (stereo not given)	-18%	i	-22%	-19%	5%
COc1ccc(C(=O)NNC(=O)c2ccc3ccccc3n2)cc1	u	x	-12%	20µM*	8%
CCN1CCN(Cc2ccc(NC(=O)c3cc(NC(=O)c4cc(-c5ccc(OC)cc5)n[nH]4)cc(OC)c3)cc2C(F)(F)F)CC1	u	18µM*	-112%	14µM*	-7%
CN1CCc2nc(SCC(=O)Nc3ccc(Cl)cc3)c(C#N)cc2C1	-19%	i	-3%	0%	5.6µM*
COc1ccc(CN(C)CC(O)COC(c2ccc(OC)cc2)c2ccc(OC)cc2)cc1 (stereo not given)	u	i	22µM*	-4%	u
O=c1cc(-c2ccccc2Cl)oc2c(Br)ccc(O)c12	-18%	i	4%	38%	-12%
COc1cc(NC(C)CCCNC(C)C)c2ncccc2c1OC (stereo not given)	2%	i	2%	-20%	-28%
O=C(NC[C@H]1Cn2c(-c3ccc(Cl)cc3)cnc2CO1)C1CCCC1	x	x	x	x	58%[176 µM]
O=C(NC(=S)NCCO)c1cn(-c2ccccc2)nc1-c1ccccc1	19%	i	1%	-9%	40µM*
Cc1cc(Cl)ccc1NNC(=O)c1c(C)noc1C	u	i	-2%	-16%	32µM*
CC(Cc1cccs1)NC(=S)Nc1ccc(Cl)c(Cl)c1 (stereo not given)	u	i	-28%	-16%	32µM*
CN1C(=O)c2ccccc2Sc2ccc(NC(=O)Cc3c(F)cccc3Cl)cc21	10µM*	u	-57%	0%	u
COc1ccc(N2CCN(C(=O)CS(=O)Cc3nc(-c4ccc(OC)c(OC)c4)oc3C)CC2)cc1 (stereo not given)	0%	i	-4%	-12%	-2%
Cc1ccc(-c2cc(-c3ccc(Cl)cc3)c(C#N)c(N)n2)o1	u	i	-23%	-9%	u
